# Screening results (PubChem BioAssay)
# Compounds with a hit are over-represented: about 19% of the library has one in this group of screens.
# TDP1 block: qHTS Assay for Inhibitors of Tyrosyl-DNA Phosphodiesterase (TDP1); Tyrosyl-DNA phosphodiesterase 1 (Homo sapiens), Q9NUW8; recombinant TDP1, AlphaScreen DNA substrate cleavage; Potency, µM (top dose mostly 130 µM), for the others: top-dose activity change, negative = inhibition, hits mostly inhibitors; hit rate 0.28% among 350,000; also: nearly all actives have a fitted effect of over 40% in size
# Target sequence (Q9NUW8 whole entry, looked up): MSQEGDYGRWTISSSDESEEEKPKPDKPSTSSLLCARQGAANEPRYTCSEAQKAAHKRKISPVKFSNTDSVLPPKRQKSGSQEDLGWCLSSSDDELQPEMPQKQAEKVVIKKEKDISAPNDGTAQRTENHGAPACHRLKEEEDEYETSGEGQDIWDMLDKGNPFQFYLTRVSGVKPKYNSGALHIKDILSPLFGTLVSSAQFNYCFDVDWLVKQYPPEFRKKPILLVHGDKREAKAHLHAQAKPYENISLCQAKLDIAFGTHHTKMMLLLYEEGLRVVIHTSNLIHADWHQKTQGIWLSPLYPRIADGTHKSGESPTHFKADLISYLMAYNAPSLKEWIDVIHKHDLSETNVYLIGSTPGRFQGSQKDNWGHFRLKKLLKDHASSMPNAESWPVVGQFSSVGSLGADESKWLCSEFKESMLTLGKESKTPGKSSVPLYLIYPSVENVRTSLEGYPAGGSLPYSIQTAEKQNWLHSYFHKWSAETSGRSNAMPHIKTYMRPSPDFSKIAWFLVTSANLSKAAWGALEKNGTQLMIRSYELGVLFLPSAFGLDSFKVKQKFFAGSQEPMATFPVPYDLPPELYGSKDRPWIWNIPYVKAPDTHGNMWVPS
#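 AlphaScreen read-out: signal falls as enzyme removes the 3' tyrosine-FITC from a 5'-biotinylated DNA oligo (15 nM, 5 min, RT). Enzyme was E. coli-made recombinant Tdp1 at 1 nM, exposed to compound for 15 min beforehand; beads 10 ug/ml, 10 min.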
# VP16 counter: VP16 counterscreen qHTS for inhibitors of ROR gamma transcriptional activity; hit rate 3.5% among 310,000; AID 2546, 2010; Drosophila S2 Gal4-VP16 UAS-luciferase, luminescence, 20 h; Potency, µM (series often up to 53.6 µM), inactives show at the highest dose activity, negative = inhibition, actives largely listed as inhibitors;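 also: Gal4-VP16 expression switched on by copper sulfate through the metallothionein promoter; nearly all actives have a fitted effect of over 50% in size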
# TDP1 cell noCPT: qHTS for Inhibitors of human tyrosyl-DNA phosphodiesterase 1 (TDP1): qHTS in cells in absence of CPT | DT40 Tdp1-/- hTDP1 cells, no CPT, ATP luminescence, 48 h | Potency, µM (highest dose often 46.2 µM), without a hit: at the highest dose activity change, negative = growth inhibition, usual class: inhibitors | hit rate 15% among 420,000; also: nearly all actives have a fitted effect of over 55% in size
#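 A cellular qHTS used chicken DT40 cells lacking endogenous Tdp1 but carrying stably transfected human TDP1. Compounds were applied without camptothecin, and cell growth kinetics were judged by ATP-dependent luminescence after ≥48 hr.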
# TDP1 cell CPT: qHTS for Inhibitors of human tyrosyl-DNA phosphodiesterase 1 (TDP1): qHTS in cells in presence of CPT; chicken DT40 Tdp1-/-;hTDP1 cells + 20 nM CPT, ATP luminescence, 48 h; hit rate 12% among 420,000; Potency, µM (series often up to 46.2 µM), for inactives: at the top dose activity change, negative = growth inhibition, hits mostly inhibitors; also: nearly all actives have a fitted effect of over 55% in size
#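 Cell growth measured by CellTiter-Glo luminescence after a minimum 48 h, 37 C compound exposure with 20 nM CPT in Tdp1-knockout DT40 cells stably expressing hTDP1, seeded 400/well; qHTS titration format.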
# RORg inh: qHTS for inhibitors of ROR gamma transcriptional activity | Nuclear receptor ROR-gamma (Mus musculus), P51450 | Drosophila S2 Gal4-RORgamma UAS-luciferase reporter, 20 h | Potency, µM (highest dose often 53.6 µM), without a hit: at the top dose activity change, negative = inhibition, usual class: inhibitors | hit rate 5.4% among 310,000 | AID 2551, 2010; also: nearly all actives have a fitted effect of over 60% in size
#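 Drosophila Schneider cells stably carrying a metallothionein-driven Gal4 DBD–ROR gamma fusion and a UAS-Photinus luciferase reporter were exposed to compound for 1 hr, then induced with copper sulfate (700 uM final) for 20 hr at ambient temperature before luminescence reading.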
# Numbers without * were called inactive; u = inconclusive; x = not tested or not shown; ! = not confirmed by another sample; [ ] = remark or other dose. Calls follow the shape of the dose curve; as a rule, active = well fitted curve in the direction sought with a large enough effect; inconclusive = small, poorly fitted or top-dose-only effect, or another doubt; inactive = no such curve, though single readings can be large; an effect the other way counts as inactive or inconclusive. % is scaled to controls: 0 for no effect and ±100 for the full control effect; potency is read from the fitted curve at half-maximal effect.
SMILES,TDP1 block,VP16 counter,TDP1 cell noCPT,TDP1 cell CPT,RORg inh
CN(C(=O)CSc1ncnc2sc(-c3ccccc3)cc12)C1CCS(=O)(=O)C1 (configuration not stated),5%,u,u,u,11µM*
CNC(=O)c1ccccc1Sc1cccc2cccc(C(=O)O)c12,x,4%,10%,0%,-7%
OC(c1ccc(F)cc1)c1nc(/C=C/c2ccccc2)cs1 (configuration not stated),x,x,-24%,u,x
O=C(NCc1ccccc1)c1ccc2c(=O)n(CC3CCCO3)c(=S)[nH]c2c1 (configuration not stated),2%,-1%,-11%,u,-26%
O=C(c1ccc2c(c1)OCCO2)C1CCN(S(=O)(=O)c2ccccc2F)CC1,-2%,-2%,u,-30%,17%
c1ccc(-c2nnc(C(c3ccccc3)c3ccccc3)o2)cc1,-9%,-8%,18µM*,26µM*,21%
CCc1cccc(CC)c1NC(=O)CN1CC(C)SC1=NC1CCCCC1 (configuration not stated),1%,-5%,13µM*,21µM*,-22%
COc1cccc(-c2c(C(=O)N/N=C/c3sccc3C)nnn2-c2nonc2N)c1,1%,22µM*,4%,-8%,8.9µM*
COCCN(C(=S)Nc1c(C)cccc1C)C(C)c1ccco1 (configuration not stated),2%,-6%,-24%,u,u
Cc1ccc(NC(=O)CO/N=C(\N)c2nonc2N)cc1C,2%,-3%,15%,1%,20%
CCc1nc2ccc(C(=O)N3CCN(C(=O)c4ccco4)CC3)cn2c1N(C)C(=O)C1CCCCC1,x,x,-4%,1%,x
Cc1cc(C(=O)COC(=O)c2n[nH]c(=O)c3ccccc23)c(C)n1C,-3%,x,-26%,-10%,x
COc1ccc(Cl)c(Cn2c(NCc3ccccn3)nc3c2c(=O)n(C)c(=O)n3C)c1,3%,2%,15µM*,u,-19%
NNC(=O)c1cc2c(ccc3ccccc32)o1,5%,-8%[10 µM],u,u,-39%
CN1CCN(CC(O)(c2ccc(Cl)cc2)c2ccc(Cl)cc2)CC1,6%,u,21µM*,u,u
O=C(O)c1cccc(-n2c(/C=C/c3ccccc3)nc3ccccc3c2=O)c1,x,13%,u,u,0%
COC(=O)c1cccc(NC(=O)CN2C(=O)c3ccccc3C2=O)c1,x,11%,0%,4%,2%
CCOc1ccc2[nH]cc(-c3csc(N)n3)c2c1,x,1%,10µM*,u,0%
COc1cc2c(cc1OC)CN(c1ccc([N+](=O)[O-])cc1C#N)CC2,7%,22%,13µM*,21µM*,16%
CC(C)(C)C(=O)N1CCC(O)(CS(=O)(=O)Cc2ccccc2Cl)CC1,0%,5.6µM*,-9%,-25%,u
Cc1cccc(NC(=O)N(Cc2cc3cc(C)ccc3[nH]c2=O)CC2COCCO2)c1 (configuration not stated),8%,u,23µM*,u,u
CCCc1ccc2oc(C(=O)NCCc3cnn(C)c3)c(C)c2c1,2%,1%,16µM*,16µM*,u
COc1cc(C(=O)NCC(=O)N/N=C/c2ccc(OC(=O)c3ccco3)cc2)cc(OC)c1OC,1%,5%,-21%,1%,-5%
NS(=O)(=O)c1ccc(Sc2ccccn2)c([N+](=O)[O-])c1,4%,11%,u,-4%,2%
Cc1ccsc1/C=N/NC(=O)c1nnn(-c2nonc2N)c1C,0%,u,-2%,0%,u
CCn1c(NCc2cccc(Cl)c2)nc2ccccc21,3%,x,23µM*,u,x
CCCCn1nnnc1C(c1cc2ccccc2o1)N(Cc1ccccc1)Cc1ccccc1 (configuration not stated),x,x,18µM*,u,x
